Data as given in PubChem BioAssay (NCATS).
A number with no mark means an inactive call. Inconclusive results are not listed. Active and inactive are the calls of the source. Unless noted, the call rests on the fitted dose curve; in most records, active means well fitted activation curve with a large enough effect in the main read-out, with a control signal flat (not every such curve was filed as active); inconclusive means small, poorly fitted or top-dose-only effect, or effect the other way, or a change in a side signal; inactive means flat fitted curve, though single readings scatter.

Target: 3',5'-cyclic-AMP phosphodiesterase 4B (Homo sapiens) (UniProt Q07343)
Assay: qHTS Assay for Inhibitors of PDE-IV (AID 607); further: % of control where 0% means no effect
Conditions: HEK293 ACTOne CNG channel cells, membrane potential fluorescence; series mostly up to 22.9 µM; activation (PDE inhibition): at the top concentration
Procedure, shortened: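 Live HEK293 cells with a modified cyclic nucleotide-gated (CNG) channel report intracellular cAMP via membrane-potential dye fluorescence (ex 535/em 590 nm). Endogenous PDE-IV was targeted. Compounds were tested at up to 22.9 uM final; RO 20-1724 100 uM served as control.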

Sequence of 3',5'-cyclic-AMP phosphodiesterase 4B (Homo sapiens) (Q07343 whole entry, looked up): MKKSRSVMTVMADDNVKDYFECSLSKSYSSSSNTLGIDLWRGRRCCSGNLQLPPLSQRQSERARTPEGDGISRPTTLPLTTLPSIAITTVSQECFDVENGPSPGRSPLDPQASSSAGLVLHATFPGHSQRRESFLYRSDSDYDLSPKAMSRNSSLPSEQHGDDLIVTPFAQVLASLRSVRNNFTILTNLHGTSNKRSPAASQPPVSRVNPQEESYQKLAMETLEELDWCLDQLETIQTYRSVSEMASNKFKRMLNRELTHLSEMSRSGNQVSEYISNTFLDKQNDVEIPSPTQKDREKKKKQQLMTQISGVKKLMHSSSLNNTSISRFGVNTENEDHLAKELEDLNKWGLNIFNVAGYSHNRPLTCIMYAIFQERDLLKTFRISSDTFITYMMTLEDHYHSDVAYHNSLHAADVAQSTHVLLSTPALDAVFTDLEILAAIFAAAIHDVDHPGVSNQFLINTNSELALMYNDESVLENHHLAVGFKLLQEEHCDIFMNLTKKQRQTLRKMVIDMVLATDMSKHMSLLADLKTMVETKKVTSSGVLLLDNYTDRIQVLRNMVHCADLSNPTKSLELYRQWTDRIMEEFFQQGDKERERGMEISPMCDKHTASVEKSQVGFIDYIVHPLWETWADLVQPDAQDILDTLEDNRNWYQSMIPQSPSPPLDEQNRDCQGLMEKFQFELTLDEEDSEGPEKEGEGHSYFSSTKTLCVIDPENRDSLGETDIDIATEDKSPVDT

Row | SMILES | activation (PDE inhibition) [%] | outcome
1 | CCOC(=O)C1=C[C@@]2(CC)CCCN3CCc4c(n1c1ccccc41)[C@H]32 | 21.2 | 
2 | CCCC(CCC)C(=O)O | -4.93 | 
3 | Nc1nc2c(ncn2COCCO)c(=O)[nH]1 |  | inactive
4 | CCCCNc1cc(C(=O)O)cc(S(N)(=O)=O)c1Oc1ccccc1 |  | inactive
5 | CC(C)(Sc1ccc(CCN(CCCCC2CCCCC2)C(=O)NC2CCCCC2)cc1)C(=O)O | -21.3 | 
6 | N[C@@H]1CONC1=O |  | inactive
7 | CN1CCN(CCCN2c3ccccc3Sc3ccc(C(F)(F)F)cc32)CC1 |  | inactive
8 | CC(=O)Oc1ccccc1C(=O)O | -11.9 | 
9 | CCN(c1ccccc1)c1cc(NC)[n+](C)c(C)n1 | 28.4 | 
10 | NS(=O)(=O)c1cc2c(cc1Cl)NC=NS2(=O)=O |  | inactive
11 | Cc1ccc2c(c1)C(=O)[C@@]1(O)CCN(c3ccccc3)C1=N2 | 3.27 | 
12 | CNC[C@H](O)c1cccc(O)c1 | -5.41 | 
13 | Cn1cnc([N+](=O)[O-])c1Sc1ncnc2nc[nH]c12 |  | inactive
14 | O=c1n(CCCN2CCN(c3cccc(Cl)c3)CC2)nc2ccccn12 |  | inactive
15 | Cc1cn[nH]c1 | -7.63 | 
16 | Clc1cccc(Cl)c1NC1=NCCN1 |  | inactive
17 | N#Cc1ccc(C(c2ccc(C#N)cc2)n2cncn2)cc1 | 1.03 | 
18 | C1COC(NC(C2CC2)C2CC2)=N1 |  | inactive

Row | SMILES | activation (PDE inhibition) [%] | outcome
19 | Cc1[nH]c(=O)c(C#N)cc1-c1ccncc1 |  | inactive
20 | O=C1CCc2cc(OCCCCc3nnnn3C3CCCCC3)ccc2N1 | 26.9 | 
21 | Cc1ccc(N(CC2=NCCN2)c2cccc(O)c2)cc1 |  | inactive
22 | N=c1nc(N2CCCCC2)cc(N)n1O |  | inactive
23 | NC(N)=NC(=O)c1nc(Cl)c(N)nc1N |  | inactive
24 | Cc1cc2c(C(C)C)c(O)c(O)c(C=O)c2c(O)c1-c1c(C)cc2c(C(C)C)c(O)c(O)c(C=O)c2c1O | -4.26 | 
25 | NCCc1ccc(O)c(O)c1 | -14.6 | 
26 | Nc1ccc(S(=O)(=O)Nc2ccnn2-c2ccccc2)cc1 |  | inactive
27 | NC[C@H](O)c1ccc(O)c(O)c1 |  | inactive
28 | CCOC(=O)N1CCC(=C2c3ccc(Cl)cc3CCc3cccnc32)CC1 | 14.4 | 
29 | COc1ccc2nc(S(=O)Cc3ncc(C)c(OC)c3C)[nH]c2c1 (configuration not stated) | -11.3 | 
30 | NNCCc1ccccc1 |  | inactive
31 | O=NN(CCCl)C(=O)NCCCl | -13.3 | 
32 | NC(=O)c1cnccn1 | 6.85 | 
33 | Nc1nc2ccc(OC(F)(F)F)cc2s1 |  | inactive
34 | O=c1[nH]cnc2[nH]ncc12 | -6.81 | 
35 | Cc1oncc1C(=O)Nc1ccc(C(F)(F)F)cc1 |  | inactive

Test system: not listed separately
Assay: Cellular Toxicity (caspase-3) HepG2 (AID 654; active means well fitted curve in the direction sought with a large enough effect; an effect the other way counts as inactive or inconclusive;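 further: cells exposed to compound for 16 hours before reading; 0% = DMSO alone and 100% = caspase signal from 100 µM tamoxifen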)
Conditions: HepG2 caspase-3 activation, luminescence, 0% = DMSO only, 100% = tamoxifen; series mostly up to 92.2 µM; caspase-3 activation: at the top concentration
Procedure, shortened: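 Concentration-response AC50 values reflect caspase-3/7 induction in HepG2 cells after 16 hours of compound exposure, quantified by luminescence from liberated aminoluciferin and referenced to 100 uM tamoxifen as full stimulation.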

Row | SMILES | caspase-3 activation [%] | outcome
36 | CCCC(CCC)C(=O)O | 0.0909 | 
37 | CC(=O)Oc1ccccc1C(=O)O |  | inactive
38 | NS(=O)(=O)c1cc2c(cc1Cl)NC=NS2(=O)=O | 0.383 | 
39 | Cn1cnc([N+](=O)[O-])c1Sc1ncnc2nc[nH]c12 | 0.159 | 
40 | NC(N)=NC(=O)c1nc(Cl)c(N)nc1N | -1.33 | 
41 | NC(=O)c1cnccn1 | 0.0746 | 
42 | O=c1[nH]cnc2[nH]ncc12 | -0.109 | 

Test system: not listed separately
Assay: Cellular Toxicity (caspase-3) Jurkat (AID 655; active means well fitted curve in the direction sought with a large enough effect; an effect the other way counts as inactive or inconclusive;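 further: cells exposed to compound for 16 h at 37 °C before reading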)
Conditions: Jurkat caspase-3 activation, luminescence, DMSO = 0%, tamoxifen = 100%; series mostly up to 92.2 µM; caspase-3 activation: at the top concentration
Procedure, shortened: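 Caspase 3/7 activation is scored as increased luminescence in Jurkat cells cultured with compound for 16 hours in complete medium. AC50 values come from Hill fits of qHTS concentration-response data normalized to DMSO and 100 uM tamoxifen controls.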

Row | SMILES | caspase-3 activation [%] | outcome
43 | CCCC(CCC)C(=O)O | -0.269 | 
44 | CC(=O)Oc1ccccc1C(=O)O |  | inactive
45 | NS(=O)(=O)c1cc2c(cc1Cl)NC=NS2(=O)=O | 0.195 | 
46 | Cn1cnc([N+](=O)[O-])c1Sc1ncnc2nc[nH]c12 | 5.44 | 
47 | NC(N)=NC(=O)c1nc(Cl)c(N)nc1N | 1.75 | 
48 | NC(=O)c1cnccn1 | -1.3 | 
49 | O=c1[nH]cnc2[nH]ncc12 | 0.609 | 

Test system: not listed separately
Assay: Cellular Toxicity (caspase-3) HUV-EC-C (AID 656; active means well fitted curve in the direction sought with a large enough effect; an effect the other way counts as inactive or inconclusive)
Conditions: HUV-EC-C cells, caspase-3 activation (apoptosis), vehicle = 0, 100 µM tamoxifen = 100%; series mostly up to 92.2 µM; caspase-3 activation: at the top concentration
Procedure, shortened: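 Read-out: luminescence proportional to caspase 3/7 activity, measured 20 min after adding Caspase-Glo 3/7 reagent. Cells (HUV-EC-C) had received compound for 16 hr at 37°C. Increases relative to DMSO and 100 uM tamoxifen gave concentration-response AC50 values.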

Row | SMILES | caspase-3 activation [%] | outcome
50 | CCCC(CCC)C(=O)O | -0.489 | 
51 | CC(=O)Oc1ccccc1C(=O)O |  | inactive
52 | NS(=O)(=O)c1cc2c(cc1Cl)NC=NS2(=O)=O | -3.09 | 
53 | Cn1cnc([N+](=O)[O-])c1Sc1ncnc2nc[nH]c12 | -4.16 | 
54 | NC(N)=NC(=O)c1nc(Cl)c(N)nc1N | -0.236 | 
55 | NC(=O)c1cnccn1 | 1.82 | 
56 | O=c1[nH]cnc2[nH]ncc12 | -2.27 | 

Test system: not listed separately
Assay: Cellular Toxicity (caspase-3) SHSY5Y (AID 657; active means well fitted curve in the direction sought with a large enough effect; an effect the other way counts as inactive or inconclusive;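 further: cells exposed to compound for 16 hours at 37 °C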)
Conditions: SH-SY5Y caspase-3 activation, DMSO zero, 10 µM staurosporine = 100%; series mostly up to 91.7 µM; caspase-3 activation: at the top concentration
Procedure, shortened: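 Cells plated and incubated 5 h at 37 °C, dosed over a concentration range, incubated 16 h, then given Caspase-Glo 3/7 reagent for 1 h at room temperature before luminescence reading. Staurosporine (10 uM) defined full stimulation.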

Row | SMILES | caspase-3 activation [%] | outcome
57 | CCCC(CCC)C(=O)O | 2.86 | 
58 | CC(=O)Oc1ccccc1C(=O)O |  | inactive
59 | NS(=O)(=O)c1cc2c(cc1Cl)NC=NS2(=O)=O | -0.612 | 
60 | Cn1cnc([N+](=O)[O-])c1Sc1ncnc2nc[nH]c12 | 5.77 | 
61 | NC(N)=NC(=O)c1nc(Cl)c(N)nc1N | -4.09 | 
62 | NC(=O)c1cnccn1 | 1.45 | 
63 | O=c1[nH]cnc2[nH]ncc12 | 2.18 | 

Test system: not listed separately
Assay: Cellular Toxicity (caspase-3) BJ (AID 658; active means well fitted curve in the direction sought with a large enough effect; an effect the other way counts as inactive or inconclusive)
Conditions: BJ fibroblasts, luminescence, normalized: DMSO 0%, staurosporine 100%; series mostly up to 91.7 µM; caspase-3 activation: at the top concentration
Procedure, shortened: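 Caspase-Glo 3/7 luminescence, read 1 hr after reagent at room temperature, in normal BJ fibroblasts exposed 16 hours at 37 °C. AC50 values from Hill-equation concentration-response, scaled between DMSO basal and 10 uM staurosporine as 100%.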

Row | SMILES | caspase-3 activation [%] | outcome
64 | CCCC(CCC)C(=O)O | -1.55 | 
65 | CC(=O)Oc1ccccc1C(=O)O |  | inactive
66 | NS(=O)(=O)c1cc2c(cc1Cl)NC=NS2(=O)=O | -0.487 | 
67 | Cn1cnc([N+](=O)[O-])c1Sc1ncnc2nc[nH]c12 | 0.317 | 
68 | NC(N)=NC(=O)c1nc(Cl)c(N)nc1N | 1.1 | 
69 | NC(=O)c1cnccn1 | 0.444 | 
70 | O=c1[nH]cnc2[nH]ncc12 | 3.22 | 

Test system: not listed separately
Assay: Cellular Toxicity (caspase-3) MRC-5 (AID 659; active means well fitted curve in the direction sought with a large enough effect; an effect the other way counts as inactive or inconclusive)
Conditions: MRC-5 cells, luminescence, normalized: DMSO 0%, 10 µM staurosporine 100%; series mostly up to 91.7 µM; caspase-3 activation: at the top concentration
Procedure, shortened: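 Luminescent Caspase-Glo 3/7 read-out (1 h, room temperature) after a 16 h, 37 °C compound exposure of MRC-5 lung fibroblasts at 1500 cells/well. Concentration-response AC50 from Hill equation; 0% DMSO, 100% 10 uM staurosporine.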

Row | SMILES | caspase-3 activation [%] | outcome
71 | CCCC(CCC)C(=O)O | -0.989 | 
72 | CC(=O)Oc1ccccc1C(=O)O |  | inactive
73 | NS(=O)(=O)c1cc2c(cc1Cl)NC=NS2(=O)=O | 0.185 | 
74 | Cn1cnc([N+](=O)[O-])c1Sc1ncnc2nc[nH]c12 | -1.25 | 
75 | NC(N)=NC(=O)c1nc(Cl)c(N)nc1N | 2.03 | 
76 | NC(=O)c1cnccn1 | -0.38 | 
77 | O=c1[nH]cnc2[nH]ncc12 | 0.571 | 
